Source: PubChem BioAssay (several laboratories)
IDE cell inh: inhibitors of human insulin-degrading enzyme in cells. inhibition, % at 5.59 µM. HEK cells, FAbetaB cleavage, fluorescence polarization. actives 0.41% (n = 320,000). P14735;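 active = percent inhibition above the average of all tested compounds plus 3 SD, set per screening campaign, cut at about 16% in these data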;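 note: IDE supplied by intact live HEK cells; FP after avidin binding of uncleaved biotin substrate so inhibition keeps polarization high; 0% = DMSO wells and 100% = 60 µM reference IDE inhibitor Ii1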
Target sequence (P14735 whole entry, looked up): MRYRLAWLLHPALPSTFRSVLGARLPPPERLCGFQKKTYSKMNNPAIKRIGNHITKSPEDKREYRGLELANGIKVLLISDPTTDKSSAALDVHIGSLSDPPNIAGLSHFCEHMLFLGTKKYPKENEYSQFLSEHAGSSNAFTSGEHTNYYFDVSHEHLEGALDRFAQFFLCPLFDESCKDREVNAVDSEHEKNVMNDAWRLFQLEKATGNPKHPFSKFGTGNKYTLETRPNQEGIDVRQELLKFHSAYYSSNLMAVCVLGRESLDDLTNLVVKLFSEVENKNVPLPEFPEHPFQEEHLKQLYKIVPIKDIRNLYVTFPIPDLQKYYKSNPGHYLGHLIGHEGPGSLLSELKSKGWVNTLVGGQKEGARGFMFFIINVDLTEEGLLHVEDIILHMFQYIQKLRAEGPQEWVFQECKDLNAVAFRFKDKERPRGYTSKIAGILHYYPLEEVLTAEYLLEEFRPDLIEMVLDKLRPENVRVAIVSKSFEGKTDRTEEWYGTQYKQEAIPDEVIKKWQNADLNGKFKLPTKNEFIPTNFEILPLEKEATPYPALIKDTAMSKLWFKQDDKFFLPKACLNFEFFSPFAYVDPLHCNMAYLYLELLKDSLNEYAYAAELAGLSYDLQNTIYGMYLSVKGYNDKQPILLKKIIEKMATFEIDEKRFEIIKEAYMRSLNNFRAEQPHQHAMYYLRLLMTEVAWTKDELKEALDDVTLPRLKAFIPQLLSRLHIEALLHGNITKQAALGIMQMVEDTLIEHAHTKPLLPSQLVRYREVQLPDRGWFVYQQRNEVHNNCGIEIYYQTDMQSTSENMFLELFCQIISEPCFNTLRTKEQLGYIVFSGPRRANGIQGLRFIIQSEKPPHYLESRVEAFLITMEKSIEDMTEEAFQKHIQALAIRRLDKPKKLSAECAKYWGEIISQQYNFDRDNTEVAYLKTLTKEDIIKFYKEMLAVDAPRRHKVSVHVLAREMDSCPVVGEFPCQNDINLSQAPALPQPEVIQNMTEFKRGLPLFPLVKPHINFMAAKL
Keap1 Nrf2 FP: disrupts human Keap1 binding to Nrf2 peptide; actives 0.15% (n = 340,000); inhibition, % at 9.4 µM; Keap1 Kelch-Nrf2 peptide fluorescence polarization, 1536-well; AID 504523; in the data active = inhibition above about 12%;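 note: human Keap1 Kelch domain with fluorescein labeled Nrf2 9mer peptide probe; 0% = neutral control wells and 100% = peptide positive control; higher means more block of Keap1 binding to Nrf2 peptide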
IDE act: IDE (human) activation, cell-based | activation, % at 5.96 µM | actives 0.073% (n = 340,000) | P14735 | HEK cells, FAbeta-B cleavage, fluorescence polarization; 0% vehicle, 100% cell-free pure enzyme wells;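 active = activation above the mean of all tested compounds plus 3 SD, set per screening campaign, cut at about 17% in these data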
RTF Ca sens act: cardiac RTF calcium sensitization. AID 493008. activation, % at 7.2 µM. IANBD-labeled TnC RTF fluorescence at EC20 calcium; 0% EC20 calcium, 100% full calcium. P19429+P45379. actives 0.24% (n = 340,000);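 active = activation above the mean over all tested compounds plus 3 SD, cut at about 30% in these data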;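 note: rise in fluorescence read as greater calcium sensitivity of cardiac thin filaments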
RTF Ca sens inh: cardiac RTF calcium desensitization. P19429+P45379. inhibition, % at 7.15 µM. actives 0.12% (n = 340,000). IANBD-labeled cardiac RTF, Ca2+ fluorescence;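 active = inhibition above the mean inhibition of all tested compounds plus 3 SD, cut at about 17% in these data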;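 note: assay run at fixed EC70 calcium of 1.6 mM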
LANA DNA inh: inhibitors of KSHV LANA C-terminal domain DNA binding; AID 504423; MBP-C-LANA/FAM-LBS DNA binding, fluorescence polarization; inhibition, % at 9 µM; actives 0.078% (n = 340,000);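 active = highest replicate inhibition at or above 60% at 9 µM, even if other replicates fall short; inactive = all replicates below 60% inhibition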;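 note: 0% = neutral control wells and 100% = 4 µM acridine orange control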
IDE cell inh cf: confirmation of human insulin-degrading enzyme inhibitors in cells. shares compounds with IDE cell inh. HEK cells, FAbetaB cleavage, fluorescence polarization. inhibition, % at 5.59 µM. actives 51% (n = 1,200). AID 435028;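 active = mean inhibition across triplicate wells above the cutoff set by the earlier primary insulin-degrading enzyme screen, cut at about 16% in these data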;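 note: 0% = DMSO wells and 100% = 60 µM reference IDE inhibitor Ii1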
HEK cytotox: kills HEK cells in IDE inhibitor counter-screen. shares compounds with IDE cell inh. HEK293 cytotoxicity, ATP luminescence. inhibition, % at 5.59 µM. actives 28% (n = 1,200). AID 449730; in the data active = inhibition above about 22%;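 note: 0% = vehicle wells and 100% = reference cytotoxic drug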
RTF inh confirm: cardiac RTF calcium sensitivity inhibition, confirmation. shares compounds with RTF Ca sens inh. reconstituted cardiac thin filaments, calcium sensitivity fluorescence. inhibition, % at 7.15 µM. actives 8% (n = 360); in the data active = inhibition above about 18%
Keap1 TSA: binds and thermally shifts human Keap1 Kelch domain; shares compounds with Keap1 Nrf2 FP; Keap1 Kelch thermal shift, delta Tm; stronger effect = higher value; max delta Tm, degrees C; actives 8% (n = 400); AID 651823; in the data active = max delta Tm above about 0.48 degrees C
An asterisk follows results filed as active; i = inactive; / = no result shown; + = active, no number. Sampled rows, rich in hits. Any-hit rate of the full collection: about 0.81%.

SMILES	IDE cell inh	Keap1 Nrf2 FP	IDE act	RTF Ca sens act	RTF Ca sens inh	LANA DNA inh	IDE cell inh cf	HEK cytotox	others
COc1ccc2sc(C)[n+](C)c2c1	7	-3	-3	1	1	-1	/	/
COc1cc(/C=N/NC(=O)c2ccc(-c3ccccc3)cc2)cc(OC)c1OC	21*	-4	-20	14	-8	1	10	11
CC(C)N1CC=C2C(C#N)=C(N)C(C#N)(C#N)[C@H](c3ccoc3)[C@H]2C1	7	/	/	/	/	/	/	/
Cc1cc(C)c(S(=O)(=O)N2CCCOC2CNC(=O)C(=O)NCc2ccccn2)c(C)c1 (stereo not drawn)	3	6	4	-5	-6	2	/	/
CC1(C)C(/C=C/C=C/C=C/C=C2\N(CCCCS(=O)(=O)O)c3ccc4ccccc4c3C2(C)C)=[N+](CCCCS(=O)(=O)[O-])c2ccc3ccccc3c21	21*	-8	-9	-11	20*	27	/	/	RTF inh confirm=-46
CN(C)S(=O)(=O)c1cccc(-c2nn(-c3ccccc3)cc2/C=C(\C#N)c2nc3ccccc3[nH]2)c1	7	-4	-2	0	-2	-3	/	/
Cc1cccc(Cl)c1NC(=O)N1CCN(c2ccnc3cc(Cl)ccc23)CC1	24*	-4	-24	7	-1	-2	11	21
COc1cc(/C=C2\SC(=S)N(c3cccnc3)C2=O)ccc1O	45*	1	-90	-14	19*	-3	/	/	RTF inh confirm=0
O=C1CC(=O)N(Cc2ccco2)C(=O)N1	21*	-18	-18	-10	5	94*	13	5
CC(C)CCNc1ncnc2c1cnn2Cc1ccccc1Cl	21*	9	-14	-2	2	2	9	19
COCCNC(=O)/C(C#N)=C/c1ccc(N2CCOCC2)o1	16*	-132	-16	61*	-54	-38	16	7
CC(=O)C1CCC2C3CC=C4CC(SC(=N)N)CCC4(C)C3CCC12C (stereo not drawn)	/	-2	-9	-4	5	-2	/	/
Cc1ccc(N2CCN(C3=NC(=O)/C(=C\c4cn[nH]c4-c4ccccc4)S3)CC2)cc1	31*	-4	-16	0	-5	2	2	26*
Cc1ccc(S(=O)(=O)N2CCN(C(=O)COC(=O)COc3ccccc3C(C)C)CC2)c(C)c1	/	-2	1	-2	3	0	/	/
CCOC(=O)c1c(NC(=O)CSc2nnnn2C)sc(C)c1-c1ccc(C)cc1	-5	-4	3	-7	2	0	/	/
CCN1C(=O)c2cccc3c(N)ccc(c23)C1=O	24*	38*	0	+	i	38	61*	11	Keap1 TSA=-0.2
Cc1cc([N+](=O)[O-])nn1CC(=O)NCCCN1CCOCC1	5	-2	-1	5	-10	1	/	/
COC(=O)CN=Cc1c(C)[nH]n(-c2ccccc2)c1=O	-2	1	-1	0	0	-2	/	/
CCOc1ccc(N2C(=O)S/C(=C\c3cc(OC)c(OC)c(OC)c3)C2=O)cc1	1	-4	/	/	/	0	/	/
Cc1ccccc1N1C(=O)c2cccc3c(N(C)CCO)ccc(c23)C1=O	47*	14*	-49	179*	-153	57	68*	11	Keap1 TSA=-0.02
N#C/C(=C\c1ccc(O)c(O)c1)C(=O)NCCCc1ccccc1	29*	-4	-37	23	-21	3	38*	14
O=C(N/N=C/c1c(O)ccc2ccccc12)c1cccc(C(F)(F)F)c1	180*	2	-132	24	-40	9	137*	115*
O=C(Cn1nnc2ccccc2c1=O)Nc1ccc(S(=O)(=O)N2CCOCC2)cc1	-6	3	6	1	17*	3	/	/	RTF inh confirm=-1
CCCN1C(=O)/C(=C/c2c(NCCCOCC)nc3c(C)cccn3c2=O)SC1=S	/	-8	2	4	-7	0	/	/
Cc1ccc(-n2c(O)c(/C=C3/C(c4ccccc4)=Nc4ccccc43)c(=O)[nH]c2=O)cc1	3	-1	4	0	9	1	/	/
SMILES	IDE cell inh	Keap1 Nrf2 FP	IDE act	RTF Ca sens act	RTF Ca sens inh	LANA DNA inh	IDE cell inh cf	HEK cytotox	others
CCOc1cc(/C=C2\SC(=S)N(NS(=O)(=O)c3ccccc3)C2=O)ccc1O	39*	-13	-36	1	-8	-18	109*	3
COc1ccc(C=O)cc1OC1C=CCCC1 (stereo not drawn)	-5	0	0	-1	-8	0	/	/
CC(=O)Nc1ccc(NC(=S)NC(=O)c2ccc(-c3ccccc3)cc2)cc1	1	/	/	/	/	/	/	/
C#CCOCCOCCOCCNc1nc(N2CCN(C(=O)[C@H]([C@@H](C)CC)n3cc([C@@H](N)Cc4ccc(O)cc4)nn3)CC2)nc(N2CCN(C(=O)[C@H](Cc3ccc(O)cc3)n3cc([C@@H](N)C(C)CC)nn3)CC2)n1 (stereo partly drawn)	0	-1	-2	-6	7	-3	/	/
O=C(O)c1cccc(-n2sc3ccccc3c2=O)c1	93*	5	-23	0	-11	-1	97*	8
COCCN1Cc2cccc(C(=O)NCc3cccs3)c2C1=O	-1	-5	0	1	3	2	/	/
O=C1/C(=C/c2ccc(O)c(O)c2)SC(=S)N1Nc1ccccc1	/	-26	-33	-6	1	-7	/	/
Oc1cccc2ccc[n+](CC(O)Cn3c4ccccc4c4ccccc43)c12 (stereo not drawn)	3	3	2	5	19*	2	/	/	RTF inh confirm=-1
CCC[C@H](CN[C@@H](CNC)[C@H](C)CC)NCCc1cc(C(F)(F)F)cc(C(F)(F)F)c1	6	-1	8	11	1	1	/	/
CCN(CC)c1ccc(/C=C2/C(=O)ON=C2C)cc1	12	-135	-24	8	-33	-10	/	/
COc1cccc(C2C=C(c3ccc(Br)s3)Nc3ncnn32)c1OC (stereo not drawn)	32*	-10	-50	37*	-39	17	6	21
COc1ccc([C@@H]2C[C@H]3CN(c4ccccc4)C(=O)[C@]34CCCN24)c(OC)c1OC	22*	1	-13	1	-2	-3	8	14
C=CCC1=C/C(=C\c2c(N)n3nc(CC(=O)N4CCCC4)sc3nc2=O)C=C(OC)C1=O	26*	-10	-116	3	-6	-7	26*	7
O=C(Cc1cccc(F)c1F)NC1CCCN(Cc2ccc(Cl)cc2)C1 (stereo not drawn)	1	-6	-5	-2	1	-2	/	/
